Compounds without any hit were thinned out: in the full panel of roughly 83,000, 20% have a hit.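 Values shown are percent growth following 48 h exposure of cells in 96-well plates to a single concentration of compound; below 10 was considered active.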 Active and inactive are the calls of the source.

The text below walks through data of PubChem BioAssay (NCI).

The subject of the assay is EKVX NSCLC. Description: NCI-60 one-dose screen, 48 h (100 = growth as untreated, 0 = no growth, -100 = all killed). The following applies: 10 µM unless noted.
Regarding `COc1cc2c(cc1O)CC[C@@H]1[C@@H]2CC[C@]2(C)[C@@H](NCCN(C)C)CC[C@@H]12`, the growth is -82.8% (active).
The same measure for `COc1cccc2c1C(=O)c1c(O)c3c(c(O)c1C2=O)C[C@](O)(C(=O)CO)C[C@H]3O[C@@H]1C[C@@H](NC(=O)CCCN(C)C2(c3ccc(F)cc3)CC3CCC2C3)[C@H](O)[C@@H](C)O1` (stereo partly drawn): -46.3% (active).
The same measure for `O=c1cc(CSc2nnc(SCc3cc(=O)oc4c3ccc3ccccc34)o2)c2ccc3ccccc3c2o1`: 94.7% (inactive); for `COc1cc2c(cc1O)CC[C@@H]1[C@@H]2CC[C@]2(C)[C@@H](OCCN(C)C)CC[C@@H]12`: 65.2% (inactive); for `COc1ccc(-c2nnc(SCC(=O)c3ccc(Cl)cc3)o2)cc1`: 101% (inactive).
Regarding `NC(=NCCCOc1ccc(Cl)cc1)Nc1ccc(C(F)(F)F)cc1`, the growth is 50.5% (inactive).
For `CCCCC[C@H]1C/C=C2/C(=O)C=C[C@@H]2C/C=C\CCCC(=O)O1` the value was -18% (active).
As for `CNC(=O)c1cc(Oc2ccc(NC(=O)Nc3ccc(Cl)c(OC(F)(F)F)c3)c(F)c2)ccn1`, the growth is 26.2% (inactive).
The same measure for `COc1ccc2c(c1)C(=O)/C(=C/c1cccnc1)CC2`: 96.5% (inactive); for `COc1cccc(-c2nc(SCC(=O)Nc3ccc(C(=O)/C=C/c4ccc(OC)c(OC)c4)cc3)[nH]c(=O)c2C#N)c1`: 87.7% (inactive); for `CCCn1c(=O)[nH]c(N)c([C@H]2c3ccccc3Oc3[nH]c(=O)n(CCC)c(=O)c32)c1=O`: 93.2% (inactive).
The same measure for `C=C1C(=O)O[C@H]2[C@H]1CC/C(COC(=O)NCc1ccc(OC)c(OC)c1)=C\CC[C@@]1(C)O[C@@H]21`: 65.9% (inactive); for `N#CN1CC[C@H](C(=O)Nc2cc3cc(C(N)=O)ccc3cn2)C1`: 2.35% (active).
The same measure for `O=C1c2c(O)cc(O)cc2-c2c(-c3ccc(O)cc3)oc3cc(O)cc1c23`: 62.2% (inactive); for `O=C1/C(=C/c2ccccc2O)N=C2SCCCN12`: 81.8% (inactive).
Regarding `COc1ccc(CN2c3ccccc3Sc3ccccc32)c(C(F)(F)F)c1`, the growth was 49.9% (inactive).
For `COc1ccc(-c2nc(SCC(=O)Nc3ccc(C(=O)/C=C/c4ccc(Cl)cc4)cc3)[nH]c(=O)c2C#N)cc1` the value was 95.7% (inactive); for `COc1ccc2c(c1)CC/C(=C\c1cncc(Br)c1)C2=O`, 99.2% (inactive).
Turning to `COc1ccc2c(c1)C(=O)/C(=C/c1ccccn1)CC2`, the growth was 92.5% (inactive).
For `Cc1nc(Nc2ccc(F)c(Cl)c2)sc1C(=O)O` the value was 8.63% (active); for `CCOC(=O)c1sc(Nc2ccc(Cl)cc2)nc1C`, 7.71% (active); for `CC(=O)c1cc(C(=O)c2ccc3c(c2)Sc2ccccc2N3)n2ccccc12`, 41.2% (inactive).
In the case of `CC(=O)O[C@H]1C(=O)[C@@]2(C)[C@H]([C@H](OC(=O)c3ccccc3)[C@]3(O)C[C@H](OC(=O)[C@H](OC(=O)CCC(=O)OC4CCC(S/N=C(N)/N=C(\N)N(C)C)CC4)[C@@H](NC(=O)c4ccccc4)c4ccccc4)C(C)=C1C3(C)C)[C@]1(OC(C)=O)CO[C@@H]1C[C@@H]2O` (stereo partly drawn), the growth is 37.3% (inactive).
The same measure for `CC(=O)OC[C@H]1O[C@H](OC(C)=O)[C@H](NC(=O)/C=C/CCl)[C@@H](OC(C)=O)[C@@H]1OC(C)=O`: 94.9% (inactive); for `COc1cc(-c2nc(C(=O)NCC(=O)NO)nn2-c2ccc(Cl)cc2)cc(OC)c1OC`: 103% (inactive); for `C=C1C(=O)O[C@H]2[C@H]1CC/C(COC(=O)NCCc1ccc(OC)c(OC)c1)=C\CC[C@@]1(C)O[C@@H]21`: 71.5% (inactive).
The same measure for `CC/C=C\C[C@H](O)C/C=C1/C(=O)C=C[C@@]1(C)C/C=C\CCCC(=O)OC`: 104% (inactive); for `Cc1ccc2oc(=O)cc(C3c4ccc([nH]4)C(c4cc(=O)oc5ccc(C)cc45)c4ccc([nH]4)C(c4cc(=O)oc5ccc(C)cc45)c4ccc([nH]4)C(c4cc(=O)oc5ccc(C)cc45)c4ccc3[nH]4)c2c1` (stereo not drawn): -19.3% (active).
Take `COc1cccc2c1C(=O)c1c(O)c3c(c(O)c1C2=O)C[C@](O)(C(=O)CO)C[C@H]3O[C@@H]1C[C@@H](NC(=O)CCCCCN(C)C2(c3ccc(F)cc3)CC3CCC2C3)[C@H](O)[C@@H](C)O1` (stereo partly drawn): the growth was 33.9% (inactive).
The same measure for `NC(=NCCCC1(c2ccccc2)CCCC1)Nc1ccc(Cl)cc1`: 78.4% (inactive); for `CCC#CC[C@H](O)C/C=C1/C(=O)C=C[C@@H]1C/C=C\CCCC(=O)OC`: 23.7% (inactive); for `O=c1oc2c(C(F)(F)F)cccc2cc1-c1csc(Nc2ccc(OCCF)cc2)n1`: 38% (inactive).
The same measure for `CNC(=O)c1cc(Oc2ccc(NC(=O)Nc3ccc(Cl)c(SC)c3)c(F)c2)ccn1`: 32.4% (inactive).
For `c1ccc2[nH]c(-c3ccc(Nc4nc(N5CCCC5)nc5[nH]ncc45)cc3)nc2c1` the value was -8.31% (active); for `CC/C=C\C/C=C\C[C@H]1C/C=C2/C(=O)C=C[C@@H]2C/C=C\CCC(=O)O1`, 31.4% (inactive).
Regarding `COc1ccc(CN2c3ccccc3Sc3ccccc32)cc1O`, the growth was 36.7% (inactive).
The same measure for `CCOc1ccc(-n2nc(C(=O)Nc3cc(OC)c(OC)c(OC)c3)nc2-c2cc(OC)c(OC)c(OC)c2)cc1`: 96.1% (inactive).
For `CC/C=C\C[C@H]1C/C=C2/C(=O)C=C[C@H]2C/C=C\CCCC(=O)O1` the value was 45% (inactive).
